Over roughly 16,000 sequences, “rpm ratio (pull-down/input)” has its median near 0.94; the highest 2% begin near 1.7. This excerpt belongs to a sample that is enriched for the highest values.
The sequences below were run against T1, MBP-FoxP1dN (Mus musculus, UniProt P58462 326-579) (assay: PD-seq (MBP pull-down with sequencing); 20 mM Tris-HCl pH 7.5, 100 mM NaCl, 1.5 mM MgCl2, 0.4 uM protein, 0.1 uM dsDNA library, 30 min, room temperature, amylose pull-down; high values mean tight binding). Details: protein: recombinant; tags: His6-MBP; chain copies: 2; dsDNA, one strand shown.
T1 sequence: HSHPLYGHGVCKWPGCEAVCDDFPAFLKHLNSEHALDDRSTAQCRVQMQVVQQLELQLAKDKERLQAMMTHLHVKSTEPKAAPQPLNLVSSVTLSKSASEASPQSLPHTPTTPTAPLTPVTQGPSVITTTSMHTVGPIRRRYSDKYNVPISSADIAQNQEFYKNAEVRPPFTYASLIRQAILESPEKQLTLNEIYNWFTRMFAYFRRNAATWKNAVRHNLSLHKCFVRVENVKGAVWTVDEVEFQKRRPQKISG
How it was run: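 Amylose resin was used to capture complexes formed during 30 min at room temperature in Tris pH 7.5 buffer with NaCl and MgCl2 between 0.4 µM His6-MBP-tagged mouse FoxP3 or FoxP1 fragment lacking the N-terminus, expressed in E. coli, and 0.1 µM Klenow-filled double-stranded degenerate DNA library. After three washes, the DNA was released with proteinase K, barcoded by PCR and sequenced on Illumina. Binding is pooled-replicate reads-per-million enrichment, pull-down over input.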

Sequence | binding signal
GATGATTGTTCTCCCAGCTGATGAATTCTGGACATCGAGTAAACAAATTTTCCTAATCTTTCTGTTCAAGCGCCATCTAC | 0.937 RPM ratio (pull-down/input)
GATGATTGTTCTCCCAGCTGATGAATTTTGTATTTCGAGTAAACAAATTTTCCTAATCTTTCTGTTCAAGCGCCATCTAC | 1.42 RPM ratio (pull-down/input)
GATGATTGTTCTCCCAGCTGATGAATTGGGTCCTTCGAGTAAACAAATTTTCCTAATCTTTCTGTTCAAGCGCCATCTAC | 0.85 RPM ratio (pull-down/input)
GATGATTGTTCTCCCAGCTGATGAATTCCTCCTGTCGAGTAAACAAATTTTCCTAATCTTTCTGTTCAAGCGCCATCTAC | 0.729 RPM ratio (pull-down/input)
GATGATTGTTCTCCCAGCTGATGAATTACTAAGGTCGAGTAAACAAATTTTCCTAATCTTTCTGTTCAAGCGCCATCTAC | 1.03 RPM ratio (pull-down/input)
GATGATTGTTCTCCCAGCTGATGAATTGCCCAGTTCGAGTAAACAAATTTTCCTAATCTTTCTGTTCAAGCGCCATCTAC | 0.931 RPM ratio (pull-down/input)
GATGATTGTTCTCCCAGCTGATGAATTGCTATTTTCGAGTAAACAAATTTTCCTAATCTTTCTGTTCAAGCGCCATCTAC | 2.22 RPM ratio (pull-down/input)
GATGATTGTTCTCCCAGCTGATGAATTAGGCTTGTCGAGTAAACAAATTTTCCTAATCTTTCTGTTCAAGCGCCATCTAC | 0.93 RPM ratio (pull-down/input)
GATGATTGTTCTCCCAGCTGATGAATTTTCTTTGTCGAGTAAACAAATTTTCCTAATCTTTCTGTTCAAGCGCCATCTAC | 1.11 RPM ratio (pull-down/input)
GATGATTGTTCTCCCAGCTGATGAATTGCAATCATCGAGTAAACAAATTTTCCTAATCTTTCTGTTCAAGCGCCATCTAC | 1.48 RPM ratio (pull-down/input)
GATGATTGTTCTCCCAGCTGATGAATTTACGTAATCGAGTAAACAAATTTTCCTAATCTTTCTGTTCAAGCGCCATCTAC | 1.82 RPM ratio (pull-down/input)
GATGATTGTTCTCCCAGCTGATGAATTTCTTTGTTCGAGTAAACAAATTTTCCTAATCTTTCTGTTCAAGCGCCATCTAC | 0.994 RPM ratio (pull-down/input)
GATGATTGTTCTCCCAGCTGATGAATTTGTTGTCTCGAGTAAACAAATTTTCCTAATCTTTCTGTTCAAGCGCCATCTAC | 2.42 RPM ratio (pull-down/input)
GATGATTGTTCTCCCAGCTGATGAATTTGAACTTTCGAGTAAACAAATTTTCCTAATCTTTCTGTTCAAGCGCCATCTAC | 0.845 RPM ratio (pull-down/input)
GATGATTGTTCTCCCAGCTGATGAATTTTATATGTCGAGTAAACAAATTTTCCTAATCTTTCTGTTCAAGCGCCATCTAC | 0.988 RPM ratio (pull-down/input)
GATGATTGTTCTCCCAGCTGATGAATTATTTGTGTCGAGTAAACAAATTTTCCTAATCTTTCTGTTCAAGCGCCATCTAC | 2.12 RPM ratio (pull-down/input)
GATGATTGTTCTCCCAGCTGATGAATTGTCAACTTCGAGTAAACAAATTTTCCTAATCTTTCTGTTCAAGCGCCATCTAC | 1.31 RPM ratio (pull-down/input)

Sequence | binding signal
GATGATTGTTCTCCCAGCTGATGAATTATTTTTGTCGAGTAAACAAATTTTCCTAATCTTTCTGTTCAAGCGCCATCTAC | 1.37 RPM ratio (pull-down/input)
GATGATTGTTCTCCCAGCTGATGAATTCCGACCATCGAGTAAACAAATTTTCCTAATCTTTCTGTTCAAGCGCCATCTAC | 0.869 RPM ratio (pull-down/input)
GATGATTGTTCTCCCAGCTGATGAATTCTTGTTATCGAGTAAACAAATTTTCCTAATCTTTCTGTTCAAGCGCCATCTAC | 2.09 RPM ratio (pull-down/input)
GATGATTGTTCTCCCAGCTGATGAATTGATTGTTTCGAGTAAACAAATTTTCCTAATCTTTCTGTTCAAGCGCCATCTAC | 1.61 RPM ratio (pull-down/input)
GATGATTGTTCTCCCAGCTGATGAATTCAATAGATCGAGTAAACAAATTTTCCTAATCTTTCTGTTCAAGCGCCATCTAC | 0.887 RPM ratio (pull-down/input)
GATGATTGTTCTCCCAGCTGATGAATTAAAAGTCTCGAGTAAACAAATTTTCCTAATCTTTCTGTTCAAGCGCCATCTAC | 0.816 RPM ratio (pull-down/input)
GATGATTGTTCTCCCAGCTGATGAATTGTTTTGTTCGAGTAAACAAATTTTCCTAATCTTTCTGTTCAAGCGCCATCTAC | 1.97 RPM ratio (pull-down/input)
GATGATTGTTCTCCCAGCTGATGAATTGATATTATCGAGTAAACAAATTTTCCTAATCTTTCTGTTCAAGCGCCATCTAC | 1.92 RPM ratio (pull-down/input)
GATGATTGTTCTCCCAGCTGATGAATTTGTTTGTTCGAGTAAACAAATTTTCCTAATCTTTCTGTTCAAGCGCCATCTAC | 2.73 RPM ratio (pull-down/input)
GATGATTGTTCTCCCAGCTGATGAATTGTTTTGGTCGAGTAAACAAATTTTCCTAATCTTTCTGTTCAAGCGCCATCTAC | 2.02 RPM ratio (pull-down/input)
GATGATTGTTCTCCCAGCTGATGAATTGAGAGTCTCGAGTAAACAAATTTTCCTAATCTTTCTGTTCAAGCGCCATCTAC | 0.741 RPM ratio (pull-down/input)
GATGATTGTTCTCCCAGCTGATGAATTTTAGAGCTCGAGTAAACAAATTTTCCTAATCTTTCTGTTCAAGCGCCATCTAC | 0.77 RPM ratio (pull-down/input)
GATGATTGTTCTCCCAGCTGATGAATTTATTGTCTCGAGTAAACAAATTTTCCTAATCTTTCTGTTCAAGCGCCATCTAC | 1.78 RPM ratio (pull-down/input)
GATGATTGTTCTCCCAGCTGATGAATTTCGCAAGTCGAGTAAACAAATTTTCCTAATCTTTCTGTTCAAGCGCCATCTAC | 0.831 RPM ratio (pull-down/input)
GATGATTGTTCTCCCAGCTGATGAATTTTTTGTTTCGAGTAAACAAATTTTCCTAATCTTTCTGTTCAAGCGCCATCTAC | 1.13 RPM ratio (pull-down/input)
GATGATTGTTCTCCCAGCTGATGAATTAAAGGAATCGAGTAAACAAATTTTCCTAATCTTTCTGTTCAAGCGCCATCTAC | 0.934 RPM ratio (pull-down/input)
